The source of these data is PMC11006913.

What all share (assay): PBM; 200 nM protein, PBS
What all share (conditions): dsDNA, one strand shown

Experiment [1] has as its target HOXB9 (Homo sapiens, UniProt P17482 171-250, T197M).
The target of experiment [2] is HOXC9 (Homo sapiens, UniProt P31274 178-260, K195R).
Experiment [3] addresses T1, VENTX (Homo sapiens, UniProt O95231 78-163).
T1 sequence: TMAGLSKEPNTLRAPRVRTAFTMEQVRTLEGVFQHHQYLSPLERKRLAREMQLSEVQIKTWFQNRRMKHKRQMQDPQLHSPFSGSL

The target in experiment [4] is HOXA7 (Homo sapiens, UniProt P31268 116-202).
Sequence of HOXA7 (Homo sapiens, UniProt P31268 116-202) (P31268 116-202): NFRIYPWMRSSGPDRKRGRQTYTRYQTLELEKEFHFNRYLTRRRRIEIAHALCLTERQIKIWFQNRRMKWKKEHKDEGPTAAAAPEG
Experiment [5] concerns the target HOXC10 (Homo sapiens, UniProt Q9NYD6 254-340).
Experiment [6] has as its target T2, PAX4 (Homo sapiens, UniProt O43316 9-242).
T2 sequence: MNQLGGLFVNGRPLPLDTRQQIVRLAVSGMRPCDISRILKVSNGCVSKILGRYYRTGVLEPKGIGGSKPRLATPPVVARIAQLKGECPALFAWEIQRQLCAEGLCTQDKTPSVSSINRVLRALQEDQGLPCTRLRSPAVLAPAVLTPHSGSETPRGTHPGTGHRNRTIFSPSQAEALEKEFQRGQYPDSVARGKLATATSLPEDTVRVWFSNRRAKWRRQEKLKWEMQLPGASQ

Experiment [7] concerns the target HOXB6 (Homo sapiens, UniProt P17509 132-218, K202E).
Experiment [8] addresses HOXB9 (Homo sapiens, UniProt P17482 171-250).
In experiment [9] the target is HOXC9 (Homo sapiens, UniProt P31274 178-260).
Sequence of HOXC9 (Homo sapiens, UniProt P31274 178-260) (P31274 178-260): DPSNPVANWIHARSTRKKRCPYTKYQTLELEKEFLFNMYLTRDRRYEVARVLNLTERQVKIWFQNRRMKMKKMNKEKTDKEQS
The target of experiment [10] is HOXC9 (Homo sapiens, UniProt P31274 178-260, R193K).
Sequence of HOXC9 (Homo sapiens, UniProt P31274 178-260, R193K) (P31274 178-260 R193K): as the sequence (P31274 178-260) above, with R16K counted along it
Experiment [11] concerns the target HOXA2 (Homo sapiens, UniProt O43364 129-215, R185K).
Experiment [12] concerns the target HOXC10 (Homo sapiens, UniProt Q9NYD6 254-340, K271E).
In experiment [13] the target is VAX1 (Homo sapiens, UniProt Q5SQQ9 86-172).
Sequence of VAX1 (Q5SQQ9 86-172): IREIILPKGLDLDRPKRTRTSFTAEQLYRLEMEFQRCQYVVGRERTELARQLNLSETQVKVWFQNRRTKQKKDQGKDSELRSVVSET
Experiment [14] deals with HOXB9 (Homo sapiens, UniProt P17482 171-250, R186Q).
Sequence of HOXB9 (Homo sapiens, UniProt P17482 171-250, R186Q) (P17482 171-250 R186Q): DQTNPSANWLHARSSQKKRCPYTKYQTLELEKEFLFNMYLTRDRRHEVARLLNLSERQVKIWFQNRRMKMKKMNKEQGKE
In experiment [15] the target is HOXC9 (Homo sapiens, UniProt P31274 178-260, R222W).
Sequence of HOXC9 (Homo sapiens, UniProt P31274 178-260, R222W) (P31274 178-260 R222W): as the sequence (P31274 178-260) above, with R45W counted along it
Experiment [16] concerns the target T3, PAX4 (Homo sapiens, UniProt O43316 9-242, R227W).
T3 sequence: T2 sequence with R219W

Experiment [17] concerns the target HOXA2 (Homo sapiens, UniProt O43364 129-215, Y150S).
For experiment [18], the target named is HOXA7 (Homo sapiens, UniProt P31268 116-202, W177C).
Sequence of HOXA7 (Homo sapiens, UniProt P31268 116-202, W177C) (P31268 116-202 W177C): as the sequence (P31268 116-202) above, with W62C counted along it
The target in experiment [19] is HOXA2 (Homo sapiens, UniProt O43364 129-215).
Sequence of HOXA2 (Homo sapiens, UniProt O43364 129-215) (O43364 129-215): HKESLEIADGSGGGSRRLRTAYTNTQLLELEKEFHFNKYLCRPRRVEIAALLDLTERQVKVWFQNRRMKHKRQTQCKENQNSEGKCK
Experiment [20] has as its target HOXB6 (Homo sapiens, UniProt P17509 132-218).

Changes are numbered by the printed parent chain.

Sequence of HOXA2 (Homo sapiens, UniProt O43364 129-215, Y150S) (O43364 129-215 Y150S): as the sequence (O43364 129-215) above, with Y22S counted along it
Sequence of HOXC10 (Homo sapiens, UniProt Q9NYD6 254-340, K271E) (Q9NYD6 254-340 K271E): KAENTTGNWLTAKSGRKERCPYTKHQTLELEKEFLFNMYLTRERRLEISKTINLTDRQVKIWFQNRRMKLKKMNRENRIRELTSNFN
Sequence of HOXB9 (Homo sapiens, UniProt P17482 171-250) (P17482 171-250): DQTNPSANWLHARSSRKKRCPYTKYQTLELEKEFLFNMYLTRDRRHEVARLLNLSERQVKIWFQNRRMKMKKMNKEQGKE
Sequence of HOXB6 (Homo sapiens, UniProt P17509 132-218, K202E) (P17509 132-218 K202E): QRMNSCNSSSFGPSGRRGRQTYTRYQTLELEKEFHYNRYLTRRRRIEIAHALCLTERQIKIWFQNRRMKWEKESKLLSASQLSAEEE
Sequence of HOXB6 (Homo sapiens, UniProt P17509 132-218) (P17509 132-218): as the sequence (P17509 132-218 K202E) above, with E71K counted along it
Sequence of HOXC9 (Homo sapiens, UniProt P31274 178-260, K195R) (P31274 178-260 K195R): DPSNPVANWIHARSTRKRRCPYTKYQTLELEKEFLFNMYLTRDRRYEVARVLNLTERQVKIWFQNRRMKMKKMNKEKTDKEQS
Sequence of HOXA2 (Homo sapiens, UniProt O43364 129-215, R185K) (O43364 129-215 R185K): as the sequence (O43364 129-215) above, with R57K counted along it
Sequence of HOXC10 (Homo sapiens, UniProt Q9NYD6 254-340) (Q9NYD6 254-340): as the sequence (Q9NYD6 254-340 K271E) above, with E18K counted along it
Sequence of HOXB9 (Homo sapiens, UniProt P17482 171-250, T197M) (P17482 171-250 T197M): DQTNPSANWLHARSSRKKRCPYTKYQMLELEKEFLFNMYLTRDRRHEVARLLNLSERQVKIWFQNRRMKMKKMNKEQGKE

Consider AATTAATG, for which the binding signal in experiment [1] was 10.2 upbm affinity estimate (log intensity, higher = more binding, comparable within an allelic series); in experiment [2], 12.8 upbm affinity estimate (log intensity, higher = more binding, comparable within an allelic series); in experiment [3], 12.5 upbm affinity estimate (log intensity, higher = more binding, comparable within an allelic series); in experiment [4], 11.9 upbm affinity estimate (log intensity, higher = more binding, comparable within an allelic series); in experiment [5], 12.2 upbm affinity estimate (log intensity, higher = more binding, comparable within an allelic series); in [6] it was 12.5 upbm affinity estimate (log intensity, higher = more binding, comparable within an allelic series). The binding signal was 10.1 upbm affinity estimate (log intensity, higher = more binding, comparable within an allelic series) in [7]; 12.1 upbm affinity estimate (log intensity, higher = more binding, comparable within an allelic series) in experiment [8]; 12.8 upbm affinity estimate (log intensity, higher = more binding, comparable within an allelic series) in experiment [9]; 12.8 upbm affinity estimate (log intensity, higher = more binding, comparable within an allelic series) in experiment [10]; 13.5 upbm affinity estimate (log intensity, higher = more binding, comparable within an allelic series) in experiment [11]; 12 upbm affinity estimate (log intensity, higher = more binding, comparable within an allelic series) in experiment [12]. Moreover, the binding signal in experiment [13] was 13.1 upbm affinity estimate (log intensity, higher = more binding, comparable within an allelic series); in experiment [14], 11.8 upbm affinity estimate (log intensity, higher = more binding, comparable within an allelic series); in experiment [15], 11 upbm affinity estimate (log intensity, higher = more binding, comparable within an allelic series); in experiment [16] it was 11.1 upbm affinity estimate (log intensity, higher = more binding, comparable within an allelic series); in experiment [17] it was 11 upbm affinity estimate (log intensity, higher = more binding, comparable within an allelic series); in [18], 8.87 upbm affinity estimate (log intensity, higher = more binding, comparable within an allelic series). In addition, the binding signal is 12.5 upbm affinity estimate (log intensity, higher = more binding, comparable within an allelic series) in [19] and 12.2 upbm affinity estimate (log intensity, higher = more binding, comparable within an allelic series) in experiment [20].

With ATAATTAA, the binding signal in experiment [1] is 10.3 upbm affinity estimate (log intensity, higher = more binding, comparable within an allelic series); in [2], 12.9 upbm affinity estimate (log intensity, higher = more binding, comparable within an allelic series); in experiment [3], 12.5 upbm affinity estimate (log intensity, higher = more binding, comparable within an allelic series); in experiment [4], 12.1 upbm affinity estimate (log intensity, higher = more binding, comparable within an allelic series); in [5], 12.5 upbm affinity estimate (log intensity, higher = more binding, comparable within an allelic series); in experiment [6], 12.4 upbm affinity estimate (log intensity, higher = more binding, comparable within an allelic series). Further, the binding signal in [7] was 10.3 upbm affinity estimate (log intensity, higher = more binding, comparable within an allelic series); in experiment [8], 12.1 upbm affinity estimate (log intensity, higher = more binding, comparable within an allelic series); in [9], 12.9 upbm affinity estimate (log intensity, higher = more binding, comparable within an allelic series); in experiment [10] it was 12.8 upbm affinity estimate (log intensity, higher = more binding, comparable within an allelic series); in experiment [11] it was 13.7 upbm affinity estimate (log intensity, higher = more binding, comparable within an allelic series); in experiment [12], 12.3 upbm affinity estimate (log intensity, higher = more binding, comparable within an allelic series). Besides, the binding signal in experiment [13] is 13.5 upbm affinity estimate (log intensity, higher = more binding, comparable within an allelic series); in [14] it was 11.9 upbm affinity estimate (log intensity, higher = more binding, comparable within an allelic series); in experiment [15] it was 11.2 upbm affinity estimate (log intensity, higher = more binding, comparable within an allelic series); in [16] it was 11.2 upbm affinity estimate (log intensity, higher = more binding, comparable within an allelic series); in experiment [17] it was 11 upbm affinity estimate (log intensity, higher = more binding, comparable within an allelic series); in [18], 8.99 upbm affinity estimate (log intensity, higher = more binding, comparable within an allelic series). Besides, the binding signal in experiment [19] was 13 upbm affinity estimate (log intensity, higher = more binding, comparable within an allelic series); in experiment [20], 12.4 upbm affinity estimate (log intensity, higher = more binding, comparable within an allelic series).

Take GTAATTAA: the binding signal in experiment [1] is 10.6 upbm affinity estimate (log intensity, higher = more binding, comparable within an allelic series); in [2] it was 13.3 upbm affinity estimate (log intensity, higher = more binding, comparable within an allelic series); in experiment [3], 13 upbm affinity estimate (log intensity, higher = more binding, comparable within an allelic series); in [4], 12.5 upbm affinity estimate (log intensity, higher = more binding, comparable within an allelic series); in experiment [5] it was 12.7 upbm affinity estimate (log intensity, higher = more binding, comparable within an allelic series); in experiment [6] it was 12.6 upbm affinity estimate (log intensity, higher = more binding, comparable within an allelic series). The binding signal was 10.3 upbm affinity estimate (log intensity, higher = more binding, comparable within an allelic series) in experiment [7]; 12.6 upbm affinity estimate (log intensity, higher = more binding, comparable within an allelic series) in experiment [8]; 13.2 upbm affinity estimate (log intensity, higher = more binding, comparable within an allelic series) in experiment [9]; 13.2 upbm affinity estimate (log intensity, higher = more binding, comparable within an allelic series) in experiment [10]; 13.9 upbm affinity estimate (log intensity, higher = more binding, comparable within an allelic series) in experiment [11]; 12.9 upbm affinity estimate (log intensity, higher = more binding, comparable within an allelic series) in experiment [12]. Besides, the binding signal is 13.8 upbm affinity estimate (log intensity, higher = more binding, comparable within an allelic series) in experiment [13]; 12.4 upbm affinity estimate (log intensity, higher = more binding, comparable within an allelic series) in [14]; 11.3 upbm affinity estimate (log intensity, higher = more binding, comparable within an allelic series) in [15]; 11.2 upbm affinity estimate (log intensity, higher = more binding, comparable within an allelic series) in experiment [16]; 11.1 upbm affinity estimate (log intensity, higher = more binding, comparable within an allelic series) in [17]; 9.01 upbm affinity estimate (log intensity, higher = more binding, comparable within an allelic series) in experiment [18]. The binding signal is 13.2 upbm affinity estimate (log intensity, higher = more binding, comparable within an allelic series) in [19] and 12.9 upbm affinity estimate (log intensity, higher = more binding, comparable within an allelic series) in experiment [20].
